Screening results as filed in PubChem.
hNpr1 antagonist = Natriuretic polypeptide receptor (hNpr1) antagonism - Primary qHTS. Atrial natriuretic peptide receptor 1 (Homo sapiens), P16066. HEK293 hNpr1 GloSensor cGMP, ANP-stimulated luminescence. Potency, µM (series often up to 46.3 µM), actives largely listed as inhibitors. actives 1.6% (n = 76,000). AID 1347048, 2019; calls by dose curve; note: nearly all actives have a fitted effect of over 60% in size
Target sequence (P16066 whole entry, looked up): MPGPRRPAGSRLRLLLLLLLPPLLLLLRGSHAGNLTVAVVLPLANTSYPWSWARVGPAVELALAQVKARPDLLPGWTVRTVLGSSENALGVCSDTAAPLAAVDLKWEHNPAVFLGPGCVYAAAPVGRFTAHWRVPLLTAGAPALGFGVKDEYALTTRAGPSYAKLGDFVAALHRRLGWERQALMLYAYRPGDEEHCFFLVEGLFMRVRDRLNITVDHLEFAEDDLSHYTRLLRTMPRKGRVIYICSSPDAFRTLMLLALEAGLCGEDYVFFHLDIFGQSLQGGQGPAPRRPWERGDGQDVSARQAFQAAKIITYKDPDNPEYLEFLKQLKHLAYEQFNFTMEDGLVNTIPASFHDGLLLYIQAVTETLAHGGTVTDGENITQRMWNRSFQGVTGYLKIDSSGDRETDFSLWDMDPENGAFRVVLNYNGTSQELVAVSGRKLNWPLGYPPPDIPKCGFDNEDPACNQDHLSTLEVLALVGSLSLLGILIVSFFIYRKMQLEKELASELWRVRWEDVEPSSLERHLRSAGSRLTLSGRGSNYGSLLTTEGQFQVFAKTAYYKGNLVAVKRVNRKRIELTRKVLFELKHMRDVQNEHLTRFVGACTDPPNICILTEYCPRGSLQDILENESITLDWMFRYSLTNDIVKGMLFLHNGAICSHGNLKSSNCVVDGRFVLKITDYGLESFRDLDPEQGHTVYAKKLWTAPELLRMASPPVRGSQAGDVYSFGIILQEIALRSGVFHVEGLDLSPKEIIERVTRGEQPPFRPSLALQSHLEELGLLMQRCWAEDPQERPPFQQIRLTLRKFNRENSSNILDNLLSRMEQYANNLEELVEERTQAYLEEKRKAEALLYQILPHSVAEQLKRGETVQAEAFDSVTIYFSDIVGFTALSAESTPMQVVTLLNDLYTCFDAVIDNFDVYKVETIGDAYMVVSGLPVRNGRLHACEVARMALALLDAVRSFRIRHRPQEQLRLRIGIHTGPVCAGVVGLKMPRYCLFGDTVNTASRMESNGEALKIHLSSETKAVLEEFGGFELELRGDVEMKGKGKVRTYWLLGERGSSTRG
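HEK293 cells stably expressing human Npr1 and cGMP GloSensor pGS-40F, loaded 2 h with 2% GloSensor reagent, given compound 30 min at room temperature. Luminescence read before and 20 min after 0.1 nM hNppA.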
FLuc inh = Firefly luciferase inhibition profiling of diverse chemical library using quantitative high-throughput screening; purified P. pyralis luciferase, luminescence, biochemical; actives 2.5% (n = 76,000); Potency, µM (highest dose often 115 µM), most hits filed as inhibitors; Luciferin 4-monooxygenase (Photinus pyralis), P08659; AID 1347043, 2019; note: nearly all actives have a fitted effect of over 65% in size
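Purified 10nM P. pyralis luciferase with 10uM D-luciferin and 10uM ATP in 50mM Tris acetate pH 7.5, 10mM Mg acetate, 0.01% Tween-20, 0.05% BSA. qHTS titration; luminescence read by CCD imager.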
3T3 cytotox = Cytotoxic Profiling in NIH 3T3 Cell Line of Diverse Libraries Using Quantitative High-Throughput Screening; Potency, µM (top dose mostly 96.7 µM), usual class: inhibitors; NIH 3T3 viability, CellTiter-Glo ATP luminescence, 48-72 h; actives 4.3% (n = 94,000); note: nearly all actives have a fitted effect of over 55% in size
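ATP-dependent luminescence (CellTiter-Glo) served as the viability signal for NIH 3T3 cells treated with compound for 48 or 72 hr at 37 °C.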
HEK cytotox = Cytotoxic Profiling in HEK 293 Cell Line of Diverse Libraries Using Quantitative High-Throughput Screening. HEK 293 viability, ATP luminescence (CellTiter-Glo), 48-72 h. Potency, µM (top dose mostly 115 µM), usual class: inhibitors. actives 6.6% (n = 94,000); note: nearly all actives have a fitted effect of over 60% in size
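Luminescence from cellular ATP, measured with CellTiter-Glo, indicates HEK 293 viability. Cells plated at 250 cells/well are treated with compound for 48 or 72 hr at 37 degree Celsius before reagent addition.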
A number is an active result; n = inactive; u = inconclusive; x = not tested or not shown. Most compounds without a hit are left out; they make up all but 11% or so of the library. Unless noted, calls come from the whole dose curve; as a rule, active = well fitted curve in the direction sought with a large enough effect; inconclusive = small, poorly fitted or top-dose-only effect, or another doubt; inactive = no such curve, though single readings can be large; an effect the other way counts as inactive or inconclusive.

SMILES | hNpr1 antagonist | FLuc inh | 3T3 cytotox | HEK cytotox
COc1ccc(C(=O)N[C@@H]2CN(c3ncccn3)C[C@H]2CN(C)C)cn1 | n | n | n | n
C[C@@H]1C(=O)O[C@H]2[C@H]1CC[C@@]1(C)Cc3sc(NC(=O)CN(C)C)nc3[C@@H](C)[C@H]21 | 16µM | 3.2µM | n | n
O=C(c1ccccc1F)N1CCc2nc(C3CC3)nc(-c3ccc(Cl)cc3)c2C1 | x | x | u | n
c1ccc(-c2nc3c(c(NCC4OCCc5ccccc54)n2)CCNCC3)nc1 (stereo not given) | n | n | 79.4µM | u
O=C(NCCc1ccccn1)c1ccc(OC2CCNCC2)nc1 | u | 7.9µM | u | u
CCn1ccc(C(=O)N2C[C@H]3CNC(=O)[C@]34CCCC[C@@H]24)n1 | x | x | n | n
CC1=C[C@@H](CN2CCN(c3cnccn3)CC2)[C@H](C(C)C)C[C@H]1Cc1nnc(-c2ccc([N+](=O)[O-])cc2)o1 | n | n | u | u
COCC(=O)N1CCN(c2nccc(Nc3ccccc3F)n2)CC1 | x | x | n | n
CSc1ccc(-c2cccc(CN3CCC(NC(=O)C(C)C)CC3)c2)cc1 | x | x | n | n
O=c1n(-c2ccncc2)nc2n1CCN(Cc1ccccc1)C2 | n | u | u | 79µM
O=C(Nc1cccc(Cl)c1)c1cnc2c(c1)N([S+](=O)([O-])c1cccnc1)CCC2 | n | n | u | 100µM
CCNC(=O)N[C@@H]1C=C[C@@H](c2c(C)nn(-c3ccc(C(C)(C)C)cc3)c2C)C1 | 32µM | u | u | 35µM
CN(C)CCNC(=O)c1nc2nc(-c3ccccc3)c(-c3cccc(Cl)c3)cc2n1C | n | n | 10µM | 28µM
CN(C)CCN(C)C(=O)c1ccc2c(c1)NC(C)(CCCCc1ccccc1)CO2 (stereo not given) | n | n | 31.6µM | 100µM
COCCN1CCOc2nc(-c3cccc(OC(F)(F)F)c3)ncc2C1=O | n | 16µM | u | u
COc1ccccc1Oc1ncccc1CNC(=O)c1cccnc1C | n | n | n | n
NCCC[C@@H](N)C(=O)N1CCCC(c2ccccc2)(c2ccccc2)C1 | n | n | u | u
COc1ccc(C(=O)N2CCOCC3(CN(Cc4ccccc4)C3)C2)c(OC)n1 | n | n | 31.6µM | 44.7µM
COc1ccc2c(c1)CN(Cc1ccccc1)C(=O)CCN2C(C)=O | x | x | u | n
N#Cc1ccc(CN2CCCC(c3nc(-c4cnccn4)no3)CCNC(=O)CC2)cc1 (stereo not given) | n | n | n | n
O=C(NC1CC1)c1nc2sccn2c1-c1ccc(F)cc1 | x | x | n | n
CNC(=O)c1cc(C)nc2onc(C3CCN(C(=O)Nc4ccc(Cl)cc4)CC3)c12 | x | x | n | n
Cc1nn(-c2ccccc2[N+](=O)[O-])c(C)c1[C@@H]1C=C[C@@H](NC(=O)Nc2cccc(C#N)c2)C1 | u | u | u | 39.8µM
O=C1N(c2ccccc2)c2ccccc2C12CCN(Cc1ccc(C(F)(F)F)cc1)C2 (stereo not given) | x | x | u | 50.1µM
O=C(O)CCCC(=O)N1Cc2ccccc2CC2(CCCN(Cc3ccccn3)C2)C1 (stereo not given) | x | x | n | n
SMILES | hNpr1 antagonist | FLuc inh | 3T3 cytotox | HEK cytotox
COc1ccc(-c2nnc(C[C@@H]3C[C@@H](C(C)C)[C@H](CN4CCN(CCO)CC4)C=C3C)o2)cc1 | n | n | u | 44.7µM
COc1ccc(CN2C[C@@H]3OCC(=O)N(c4ccccc4)[C@@H]3C2)cc1 | u | n | u | u
C[C@@H]1C(=O)O[C@H]2[C@H]1CC[C@@]1(C)Cc3sc(Nc4ccc(O)cc4)nc3[C@@H](C)[C@H]21 | u | u | 63.1µM | 35.5µM
COC(=O)CNC(=O)c1cn2cc(-c3ccc(C)cc3)sc2n1 | x | x | n | u
O=C1c2cnc(-c3ccc(F)cc3)nc2OCCN1Cc1ccc(F)cc1F | n | n | u | u
COc1ccccc1/C=C/CN1CCCC(CCC(=O)Nc2ccccc2F)C1 (stereo not given) | n | n | u | 44.7µM
Cc1cccc(-c2noc([C@@H]3C[C@@H](O)CN3C3CCOCC3)n2)c1 | n | 25µM | n | u
COc1ccc(C(=O)NC2CCCN(c3cc(-c4ccccc4)[nH]n3)C2)cc1F (stereo not given) | n | u | 16µM | u
CCCCn1c(=O)c(C(=O)NCCc2ccccc2)nc2cccnc21 | x | x | u | 44.7µM
COc1ccc(C(=O)N2CCC(Cc3nc(C(C)C)no3)CC2)cc1 | u | n | u | u
